TSG101-PTAP inh – blocks PTAP/TSG101 interaction to inhibit HIV-1 budding. Q99816. Fluorescence polarization, FITC-PTAP peptide / Tsg101 binding. Potency, µM (doses to about 115 µM), inactives show at the highest dose activity change, negative = inhibition, most hits filed as inhibitors. 340,000 tested, under 10 active; active means well fitted inhibition curve with a large enough effect in the main read-out, with a control signal flat, not every such curve was filed as active; inconclusive means small, poorly fitted or top-dose-only effect, or effect the other way, or a change in a side signal; inactive means no such curve, though single readings can be large or run the other way; further: potency means the concentration at half of the fitted maximal effect; % of control where 0% means no effect
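Compounds were pin-transferred onto Tsg101 binding domain (10 uM final) in HEPES pH 7.5 buffer, then FITC-PTAP peptide was added at 50 nM final. After 20 min at RT, polarization reported peptide displacement across a qHTS concentration series.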
Rango dissoc inh – prevents RanGTP from dissociating the Rango-importin beta complex; Biochemical FRET Rango-importin beta, RanGTP-induced dissociation; hit rate 0.071% among 340,000; Potency, µM (doses to about 46.1 µM), without a hit: at the highest dose activity change, negative = inhibition; further: potency means the concentration at half of the fitted maximal effect; % of control where 0% means no effect; nearly all actives have a fitted effect of over 45% in size
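Recombinant Rango FRET biosensor (EYFP–snurportin 1 IBB–cerulean CFP10) at 0.1 uM premixed with 0.25 uM importin beta in PBS, 1 mM DTT, 0.02% Tween-20, 0.1% BSA. Compound added 5 min; RanGTP-RCC1 (0.6 uM Ran, 2 mM GTP, 0.2 uM RCC1) then triggers release, read at 45 min.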
D3 ag – D3 dopamine receptor (human) agonism | D3R DiscoveRx beta-arrestin cells, luminescence, 90 min | max activation, % | hit rate 0.58% among 410,000 | AID 652048; in the data active means max activation above about 30%; further: 0% is about no effect
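Agonist-mode cell screen: cells plated at 1500/well and incubated overnight at 37 °C, then exposed to library compounds for 90 min at 37 °C. Detection reagent was added for 30–60 min at room temperature, and luminescence was read.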
Rango complex inh – inhibitors of Rango-importin beta complex formation | Q14974 | AID 540263 | Potency, µM (highest dose often 92.2 µM), for the others: top-dose inhibition of complex formation | Rango CFP/YFP FRET sensor + importin beta, 45 min | hit rate 0.031% among 340,000;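 further: potency means the concentration at half of the fitted maximal effect; 0% = DMSO wells and 100% = buffer wells lacking importin beta; nearly all actives have a fitted effect of over 15% in size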
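FRET biosensor (snurportin 1 IBB flanked by EYFP and cerulean), 50 nM, with compound 5 min, then 0.125 microM importin beta in PBS, 1 mM DTT, 0.02% Tween-20, 0.1% BSA. CFP/YFP ratio read after 45 min at room temperature; pre-read flags interference.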
D3 antag – antagonists of human D3 dopamine receptor; P35462; D3R cells, DiscoveRx beta-arrestin luminescence, antagonist mode; stronger effect = lower value; max response, negative = inhibition, %; hit rate 2.5% among 360,000; AID 652054; in the data active means max response below about -50%; inconclusive means no clear call, values can overlap the other calls; further: on the % scale 0 is the no-effect control and ±100 the full control effect
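Cells expressing the human receptor were seeded at 1500 cells/well, incubated overnight at 37 degrees C in 5% CO2, then exposed to library compounds with dopamine controls for 90 minutes at 37 degrees C before luminescent detection.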
Mm-Cpn inhibitor – inhibitors of Methanococcus maripaludis chaperonin TRiC (MmCpn). purified Mm-Cpn ATPase, ADP Transcreener TR-FRET. Potency, µM (titrated, usually from 76.9 µM), inactives show at the top dose activity, negative = inhibition, usual class: inhibitors. hit rate 0.031% among 330,000. AID 504842; active means well fitted inhibition curve with a large enough effect; inconclusive means small, poorly fitted or top-dose-only effect; further: potency means the concentration at half of the fitted maximal effect; on the % scale 0 is the no-effect control and ±100 the full control effect; nearly all actives have a fitted effect of over 80% in size
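ATP (10 uM final) was added to archaeal chaperonin (25 nM final) after 10 min exposure to test compound at 37°C; after 30 min further incubation, ADP was detected by competitive TR-FRET.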
The depositor's hits bear a star; ? = inconclusive; / = not tested or not shown. A selection: hits, their analogues and other compounds. The true share with any hit is near 2.9%. Unless noted, the call rests on the fitted dose curve.

SMILES	TSG101-PTAP inh	Rango dissoc inh	D3 ag	Rango complex inh	D3 antag	Mm-Cpn inhibitor
Cc1c(C(=O)Nc2ccc(S(=O)(=O)N(C)C3CCN(C)CC3)cc2)oc2c(Cl)cccc12	-5%	9%	-11	-1%	-66*	0%
CCCn1c(SCC(=O)Nc2cc(C)on2)nc2c1c(=O)n(C)c(=O)n2C	/	4%	-3	0%	-51*	/
CCCOc1ccc(-c2nc(SC)[nH]c(=O)c2C#N)cc1OC	/	/	-3	/	/	/
O=S(=O)(c1ccc(OCC(O)CN2CCC(Cc3ccccc3)CC2)cc1)N1CCOCC1 (stereo not given)	-9%	6%	-32	3%	-59*	-13%
Cc1oc(-c2ccccc2F)nc1CS(=O)(=O)CC(=O)NCCCN1CCc2ccccc2C1	-1%	-13%	-13	-4%	-77*	0%
O=C(CSc1nc2ccsc2c(=O)n1NC(=O)c1ccccc1)NCc1ccco1	-7%	11%	2	1%	24	2%
CCC1Nc2ncnc(N3CCN(c4ccccc4)CC3)c2N(Cc2ccccc2)C1=O (stereo not given)	-8%	3%	-60	1%	-142*	-1%
O=C1CSC(c2cccc([N+](=O)[O-])c2)N1CCN1CCCCC1 (stereo not given)	-1%	-11%	0	-1%	?	-9%
COc1cccc(NS(=O)(=O)c2ccc3[nH]cc(C(=O)NCCc4ccccc4)c(=O)c3c2)c1	/	/	-2	/	/	/
O=C(NCCN1CCN(c2ccccc2)CC1)C1CCN(S(=O)(=O)N2CCOCC2)CC1	0%	3%	63*	-3%	-4	1%
Cc1cc(=O)oc2cc(OCC(O)CN3CCc4ccccc4C3)ccc12 (stereo not given)	-1%	-2%	-22	?	-55*	-1%
COc1ccc(C(=O)NC2CCN(S(=O)(=O)Cc3ccccc3)CC2)c(OC)c1	-4%	-15%	9	0%	-12	0%
COc1cccc(-n2c(=O)c3c4c(sc3n(Cc3ccccc3C#N)c2=O)CCCC4)c1	/	/	-5	/	/	/
O=c1c(Cl)c(Cl)cnn1Cc1nnc(-c2ccccc2Br)o1	-3%	6%	-16	0%	-81*	-24%
C=C1CCN([C@@H](Cc2ccccc2)C(=O)NCc2ccccc2)S(=O)(=O)c2ccccc21	-1%	1%	0	0%	47	/
CCOC(=O)N1CC=C2C(C#N)=C(N)C(C#N)(C#N)[C@H](c3ccc(OCC)c(OCC)c3)[C@H]2C1	-5%	-13%	1	?	8	-4%
CCN(CC)S(=O)(=O)c1ccc(NCc2ccccn2)nc1	0%	2%	-2	0%	3	?
Cc1ccc(C)c(NC(=O)CSc2nnc(-c3ccncc3)n2N)c1	-1%	-10%	-3	?	-70*	0%
CCOC(=O)c1noc2ncnc(Nc3ccc(C)c(F)c3)c12	/	/	-17	/	/	/
CCOC(=O)N1CCN(c2c(NCCc3ccccc3)c(=O)c2=O)CC1	-6%	-1%	3	0%	16	0%
COc1cc(/C=N/NC(=O)COc2ccc(Cl)cc2)ccc1OS(=O)(=O)c1ccc(C)cc1	-1%	-6%	-8	0%	-50*	-1%
O=C(CCl)NC1CCCc2ccccc21 (stereo not given)	-1%	-3%	4	-1%	10	1%
OCC1(CC2CCCCO2)CCN(C/C=C/c2ccccc2)CC1 (stereo not given)	-3%	-16%	-13	-2%	-68*	2%
O=C(N/N=C\c1ccc(F)cc1)c1ccc(Cn2cc(Br)c([N+](=O)[O-])n2)o1	-3%	12%	3	-2%	12	0%
c1ccc(CCNCCCOc2cccc3ccccc23)cc1	-9%	1%	-17	-5%	-67*	-1%
CCc1ccccc1NC(=S)N(CCN(C)C)C(C)c1ccco1 (stereo not given)	-8%	-2%	-4	0%	-146*	-2%

Source: PubChem BioAssay
